# PubChem BioAssay (NCATS)
# Results filed as inconclusive are left out. A call without a number means that no potency is given here. Values without a mark were called inactive. Active and inactive are the calls of the source. Calls follow the shape of the dose curve; as a rule, active = well fitted cell-killing curve with a large enough effect; inconclusive = small, poorly fitted or top-dose-only effect, or effect the other way; inactive = no such curve, though single readings can be large or run the other way.
# Experiment: Viability qHTS for spleen associated tyrosine kinase inhibitor (SYKi) naive MV4-11 cells (AID 1963823); also: nearly all actives have a fitted effect of over 40% in size
# Conditions: MV4-11 AML viability, CellTiter-Glo luminescence, 72 h; series mostly up to 45 µM
# Method in brief: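 qHTS, SYK inhibitor-naive MV4-11; 500 cells/well; 72 hr compound exposure, 37 C; CellTiter-Glo added, 10 min RT; luminescence read.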
# Potency is read from the fitted curve at half-maximal effect.
SMILES,Potency,viability (% of control)
CC1=C(C(=O)O[C@@H]2O[C@H](COC3OCC(O)C(O)C3O)[C@@H](O)[C@H](O)[C@H]2O)C(C)(C)CCC1 (stereo partly specified),inactive,
COC(=O)[C@@H]1C2CC3c4[nH]c5ccccc5c4CCN3CC2CC[C@@H]1O (stereo partly specified),inactive,
COc1cc(C(=O)OC[C@@]2(O)CO[C@@H](O[C@H]3[C@H](Oc4ccc(O)cc4)O[C@H](CO)[C@@H](O)[C@@H]3O)[C@@H]2O)cc(OC)c1O,inactive,
COC(=O)CC1OC(C)C2=C(O)c3c(O)cccc3C(=O)C23OC13 (stereo unspecified),1.14 µM (active),
Cc1ccc(NC(=O)c2ccc(CN3CC[C@H](N(C)C)C3)c(C(F)(F)F)c2)cc1Nc1nccc(-c2cncnc2)n1,6.32 µM (active),
Oc1cccc(Nc2ccnc3[nH]c4ccccc4c23)c1,1.84 µM (active),
O=C(OC1CN2CCC1CC2)N1CCc2ccccc2C1c1ccccc1 (stereo unspecified),18.4 µM (active),
Nc1ncnc2c1c(I)cn2[C@@H]1C[C@H](N)[C@@H](O)[C@H]1O,2.91 µM (active),
CC(C)C1NC(=O)C2CCCN2C1=O (stereo unspecified),inactive,
C[C@@H]1O[C@@H](O[C@H]2[C@H](OC(=O)[C@]34CCC(C)(C)C[C@H]3C3=CCC5[C@@]6(C)CC[C@H](O[C@@H]7O[C@H](CO[C@@H]8OC[C@H](O)[C@H](O)[C@H]8O)[C@@H](O)[C@H](O)[C@H]7O)C(C)(C)C6CC[C@@]5(C)[C@]3(C)C[C@H]4O)OC[C@@H](O)[C@@H]2O)[C@H](O)[C@H](O[C@@H]2OC[C@](O)(CO)[C@H]2O)[C@H]1O[C@@H]1OC[C@H](O)[C@H](O[C@@H]2OC[C@@H](O)[C@H](O)[C@H]2O)[C@H]1O (stereo partly specified),,88.4% [at 9.25 µM]
C=C1C(=O)O[C@@H]2/C=C(\C)CC/C=C(/C=O)[C@H](OC)[C@@H](OC(=O)C(C)C)[C@@H]12,4.04 µM (active),

# Experiment: Viability qHTS for spleen associated tyrosine kinase inhibitor (SYKi) drug resistant MV4-11 cells (AID 1963824); also: nearly all actives have a fitted effect of over 35% in size
# Conditions: SYKi-resistant MV4-11 viability, CellTiter-Glo, 72 h; series mostly up to 45 µM
# Method in brief: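 CellTiter-Glo luminescence, read 10 min after reagent addition, reports viability after a 72 hr compound exposure. Cells are an MV4-11 line made resistant to SYK inhibition, seeded at 500 per well onto compound-containing plates.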
SMILES,Potency,"viability, % of control"
COc1ccc(/C=C/C(=O)O[C@H]2[C@@H]3C=CO[C@@H](O[C@@H]4O[C@H](CO)[C@@H](O)[C@H](O)[C@H]4O)[C@@H]3[C@@]3(CO)O[C@@H]23)cc1O,inactive,
C=CC(C)(O)CC/C=C(\C)C(=O)OC1C(O)C(CO)OC(OC(=O)C23CCC(C)(C)CC2C2=CCC4C5(C)CCC(OC6OC(COC7OCC(OC(C)=O)C(O)C7OC7OC(COC(C)=O)C(O)C(O)C7OC(C)=O)C(O)C(O)C6OC6OCC(O)C(O)C6O)C(C)(C)C5CCC4(C)C2(C)C(O)C3O)C1OC1OCC(OC2OCC(O)C(OC3OCC(O)C(O)C3O)C2O)C(O)C1O (stereo unspecified),1.78 µM (active),
Cc1cc(-c2ncc(-c3cccnc3)cc2/C=C/c2ccccc2)cnc1-c1cccnc1,inactive,
Cc1cc(C(=O)N2Cc3cnn(C)c3Nc3ccccc32)ccc1CNC(=O)N1CCN(Cc2cc(O)cc(O)c2)CC1,inactive,
C=C[C@]1(C)C=C2CCC3C(C)(CCC[C@@]3(C)C(=O)O)C2CC1 (stereo partly specified),inactive,
C[C@@H]1C[C@H](O)/C=C/[C@H](O)[C@@H](O)CC(=O)O1,inactive,
C/C(CO)=C1/CCC23COC(C2)C(O)(C(=O)O)CCC13 (stereo unspecified),inactive,
COc1cc(Nc2nc3c(s2)CCCC3c2ccc(F)cc2)ccc1-n1cnc(C)c1 (stereo unspecified),4.61 µM (active),
COC(=O)C1=CO[C@@H](O[C@@H]2O[C@H](CO)[C@@H](O)[C@H](O)[C@H]2O)[C@H]2[C@@H]1C=C[C@@]21C=C([C@H](C)O)C(=O)O1,inactive,
COc1cc(C(C)=O)ccc1O[C@@H]1O[C@H](CO[C@@H]2OC[C@@H](O)[C@H](O)[C@H]2O)[C@@H](O)[C@H](O)[C@H]1O,inactive,
C[C@@H]1CN(CCCn2c3ccccc3c3ccccc32)C[C@H](C)N1,26.6 µM (active),
C=Cc1ccc(O[C@@H]2O[C@H](CO[C@@H]3O[C@@H](C)[C@H](O)[C@@H](O)[C@H]3O)[C@@H](O)[C@H](O)[C@H]2O)cc1,inactive,
C=C1C(O)CC2C(C(=O)O)=COC(O[C@@H]3O[C@H](COC(=O)/C=C/c4ccc(O)cc4)[C@@H](O)[C@H](O)[C@H]3O)C12 (stereo partly specified),inactive,
CC1CCC2(NC1)OC1C(=O)C3C4CCC5CC(O[C@@H]6O[C@H](CO)[C@@H](O)[C@H](O)[C@H]6O[C@@H]6O[C@@H](C)[C@H](O)[C@@H](O)[C@H]6O)CCC5(C)C4CCC3(C)C1C2C (stereo partly specified),inactive,
CC1OC(OC2C(CO)OC(OCC3OC(OC(=O)C45CCC(C)(C)CC4C4=CCC6C7(C)CCC(OC8OC(C(=O)O)C(O)C(OC9OC(CO)C(O)C(O)C9O)C8O)C(C)(C)C7CCC6(C)C4(C)CC5)C(O)C(O)C3O)C(O)C2O)C(O)C(O)C1O (stereo unspecified),,105% [at 9.25 µM]
